The results in this text go back to PMC5540273 (PLoS ONE, 2017).

Each structure is given as a SMILES string.

Among the test systems are AAK1; ABL1-nonphosphorylated; ABL1-phosphorylated; ABL2; ACVR1B; ACVR1; ACVR2A; ACVR2B; ACVRL1; ADCK4; AKT1; AKT2; AKT3; ALK; ANKK1.
Common to all, as to conditions: concentration: 1 μM, replicates: in singlicate; n = 1
The next test deals with T1, ADCK3.
T1 construct: gene CABC1

Another test deals with T2, AMPK-alpha1.
T2 construct: gene PRKAA1

Another test has as its system T3, AMPK-alpha2.
T3 construct: gene PRKAA2

For another test, the system named is T4, ARK5.
T4 construct: gene NUAK1

Another test concerns T5, ASK1.
T5 construct: gene MAP3K5
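Note: KINOMEscan kinase panel screen.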

`Cc1ccc(F)c(C(=O)Nc2cccc(-c3nn4ccccc4c3-c3ccnc(Nc4cccc(F)c4)n3)c2)c1F` [GSK361061]: the “%Inh” value was 16% with AAK1; 26% in the test with ABL1-nonphosphorylated; 0% in the test with ABL1-phosphorylated; 62% in the test on ABL2; 60% in the test with ACVR1B; 23% in the test on ACVR1. Also, the “%Inh” value was 7% in the test on ACVR2A; 43% in the test on ACVR2B; 38% in the test with ACVRL1; 0% in the test with ADCK3; 37% in the test with ADCK4; 0% in the test on AKT1. Also, the “%Inh” value with AKT2 is 7%; with AKT3, 0%; in the test with ALK it was 7%; in the test with AMPK-alpha1 it was 8%; in the test on AMPK-alpha2 it was 17%; in the test on ANKK1, 33%. Also, the “%Inh” value in the test on ARK5 was determined as 20%; in the test on ASK1, 2%.
As to `Cc1ccc(C)c(NC(=O)NC2CCN(c3ccnc(Nc4ccc(F)cc4)n3)C2)c1` (centres unmarked) [GSK1379720], the “%Inh” value stood at 6% in the test on AAK1; 0% in the test with ABL1-nonphosphorylated; 0% in the test on ABL1-phosphorylated; 7% with ABL2; 0% with ACVR1B; 14% in the test with ACVR1. The “%Inh” value came out at 0% in the test on ACVR2A; 0% with ACVR2B; 0% in the test on ACVRL1; 0% in the test with ADCK3; 48% in the test on ADCK4; 0% in the test with AKT1. Further, the “%Inh” value worked out at 19% in the test with AKT2; 0% in the test on AKT3; 28% in the test with ALK; 7% with AMPK-alpha1; 0% with AMPK-alpha2; 0% in the test on ANKK1. For the same molecule, the “%Inh” value in the test on ARK5 and in the test on ASK1 was 0% throughout.
For the molecule `CC(C)(C)c1ccc2nccc(Nc3cccc(O)c3)c2c1` [GW856795], the “%Inh” value was determined as 0% with AAK1; 86% in the test with ABL1-nonphosphorylated; 85% in the test on ABL1-phosphorylated; 33% in the test with ABL2; 0% with ACVR1B; 8% in the test with ACVR1. For the same molecule, the “%Inh” value in the test on ACVR2A is 26%; with ACVR2B it was 63%; in the test with ACVRL1, 0%; in the test with ADCK3, 0%; in the test with ADCK4 it was 41%; in the test on AKT1, 0%. For the same molecule, the “%Inh” value with AKT2 was determined as 0%; with AKT3 it was 0%; with ALK, 39%; in the test with AMPK-alpha1 it was 0%; in the test on AMPK-alpha2, 0%; in the test with ANKK1, 0%. Further, the “%Inh” value in the test on ARK5 and in the test on ASK1 was 0% each time.
In the case of `CSc1cccc2c(-c3ccncn3)c(-c3ccc(F)cc3)nn12` [GW514786], the “%Inh” value turned out to be 0% with AAK1; 0% with ABL1-nonphosphorylated; 0% in the test with ABL1-phosphorylated; 12% in the test with ABL2; 43% with ACVR1B; 0% in the test on ACVR1. For the same molecule, the “%Inh” value amounted to 0% in the test with ACVR2A; 7% with ACVR2B; 0% in the test with ACVRL1; 68% with ADCK3; 35% with ADCK4; 0% in the test on AKT1. Moreover, the “%Inh” value stood at 0% with AKT2; 4% in the test on AKT3; 29% with ALK; 32% in the test on AMPK-alpha1; 0% in the test with AMPK-alpha2; 0% with ANKK1. Besides, the “%Inh” value with ARK5 was 12%; with ASK1 it was 0%.
Regarding `COc1cc(Nc2nccc(N3CCC(NC(=O)Nc4cccc(C(C)=O)c4)C3)n2)cc(OC)c1OC` (centres unmarked) [GSK1379753], the “%Inh” value in the test with AAK1 is 65%; with ABL1-nonphosphorylated, 0%; in the test on ABL1-phosphorylated, 0%; in the test with ABL2, 17%; with ACVR1B, 0%; in the test with ACVR1, 0%. For the same molecule, the “%Inh” value with ACVR2A is 0%; in the test on ACVR2B it was 100%; in the test with ACVRL1, 0%; in the test with ADCK3, 0%; in the test with ADCK4 it was 55%; in the test on AKT1 it was 0%. The “%Inh” value with AKT2 was 0%; in the test on AKT3, 0%; in the test on ALK, 44%; in the test on AMPK-alpha1 it was 0%; in the test on AMPK-alpha2 it was 0%; in the test on ANKK1, 41%. Besides, the “%Inh” value in the test with ARK5 is 27%; in the test on ASK1, 0%.
As to `Clc1ccc(-c2nn3ncccc3c2-c2ccnc(Nc3ccc4c(c3)OCCO4)n2)cc1` [GW829116], the “%Inh” value came to 0% in the test on AAK1; 61% in the test on ABL1-nonphosphorylated; 7% with ABL1-phosphorylated; 0% with ABL2; 28% with ACVR1B; 0% in the test with ACVR1. Besides, the “%Inh” value in the test with ACVR2A came out at 14%; in the test with ACVR2B, 54%; in the test on ACVRL1 it was 4%; with ADCK3 it was 16%; in the test on ADCK4, 90.4%; with AKT1, 13%. Besides, the “%Inh” value in the test on AKT2, with AKT3, in the test on ALK, with AMPK-alpha1, in the test on AMPK-alpha2 and with ANKK1 was 0% throughout. Moreover, the “%Inh” value with ARK5 and with ASK1 was 0% throughout.
With `O=C(Nc1cccc(-c2nn3ccccc3c2-c2ccnc(Nc3cccc(F)c3)n2)c1)c1c(F)ccc(F)c1Cl` [GSK357952], the “%Inh” value in the test on AAK1 turned out to be 0%; in the test on ABL1-nonphosphorylated it was 26%; in the test on ABL1-phosphorylated it was 0%; in the test on ABL2, 25%; with ACVR1B, 0%; in the test with ACVR1, 1%. The “%Inh” value with ACVR2A was determined as 16%; in the test with ACVR2B, 13%; in the test with ACVRL1, 18%; in the test on ADCK3 it was 16%; in the test with ADCK4, 0%; with AKT1, 0%. Besides, the “%Inh” value in the test with AKT2 is 9%; in the test with AKT3, 0%; in the test on ALK, 0%; in the test on AMPK-alpha1 it was 20%; in the test with AMPK-alpha2, 21%; in the test with ANKK1, 2%. Further, the “%Inh” value in the test on ARK5 was found to be 0%; with ASK1 it was 1%.
As to `Cl.c1ccc(-c2ccc3c(Nc4ccc5[nH]ccc5c4)ccnc3c2)nc1` [GW440138], the “%Inh” value in the test with AAK1 was 10%; with ABL1-nonphosphorylated, 85%; in the test on ABL1-phosphorylated, 94.1%; in the test with ABL2, 48%; in the test with ACVR1B, 0%; in the test on ACVR1, 55%. The “%Inh” value is reported as 29% in the test on ACVR2A; 89% with ACVR2B; 12% with ACVRL1; 2% in the test with ADCK3; 38% in the test with ADCK4; 0% in the test with AKT1. Also, the “%Inh” value with AKT2 is 0%; with AKT3, 0%; in the test with ALK, 25%; in the test on AMPK-alpha1, 0%; in the test on AMPK-alpha2, 0%; in the test with ANKK1, 11%. In addition, the “%Inh” value was 4% in the test with ARK5 and 0% in the test with ASK1.
Turning to `Oc1cc(Nc2ccnc3cc(I)ccc23)ccc1F` [GW552771], the “%Inh” value is 10% in the test with AAK1; 99.1% with ABL1-nonphosphorylated; 99.6% with ABL1-phosphorylated; 91.7% in the test with ABL2; 54% in the test on ACVR1B; 97.4% in the test on ACVR1. Besides, the “%Inh” value turned out to be 100% in the test on ACVR2A; 93.7% in the test on ACVR2B; 69% in the test with ACVRL1; 19% in the test on ADCK3; 38% with ADCK4; 0% in the test on AKT1. The “%Inh” value with AKT2 was determined as 16%; with AKT3, 0%; with ALK, 34%; with AMPK-alpha1 it was 15%; in the test on AMPK-alpha2 it was 1%; with ANKK1, 0%. For the same molecule, the results for the “%Inh” value in the test on ARK5 and in the test on ASK1 were 18% and 0%, respectively.
`Cc1cccc(NC(=O)Nc2ccc(Oc3ncnc4ccn(C)c34)cc2)c1`: the “%Inh” value in the test on AAK1 was found to be 0%; in the test on ABL1-nonphosphorylated, 33%; in the test with ABL1-phosphorylated, 23%; in the test with ABL2, 0%; in the test with ACVR1B it was 0%; with ACVR1, 4%. In addition, the “%Inh” value in the test with ACVR2A amounted to 2%; in the test on ACVR2B, 0%; with ACVRL1, 0%; in the test on ADCK3 it was 0%; in the test with ADCK4, 0%; with AKT1, 0%. Also, the “%Inh” value is reported as 0% with AKT2; 0% in the test on AKT3; 0% with ALK; 9% in the test with AMPK-alpha1; 0% in the test on AMPK-alpha2; 0% in the test with ANKK1. Moreover, the “%Inh” value in the test with ARK5 and in the test on ASK1 was 0% throughout.
